Source: PubChem BioAssay
The source made the active and inactive calls.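 The calls were made as follows, unless noted: active = NADPH fluorescence slope more negative than the mean of all samples by about 3 SD, 99.7% confidence; inactive = the rest.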

Key:
[1] = inhibitors of TNFa-induced NFkB p65 translocation, primary screen, imaging, HUVEC, MLSMR starter and 10KST1 sets (AID 438;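 active = inhibition above 20% together with a positive visual image hit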;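 also: compound added about 3h40 before a 20 min TNFalpha stimulation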;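 as to inhibition: signal is the nuclear over cytoplasmic p65 intensity ratio per well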); details: HUVEC TNFa-induced p65 nuclear translocation; cell count: measured here: nuclei count (cytotoxicity indicator), at 2.08 µM; inhibition: at 2 µM, stronger effect = higher value, 0% TNFa-plus-vehicle, 100% no-TNFa wells
[2] = reduction of polyQ htt aggregates in cells – imaging, exon1htt(103Q)mCFP cells, high-content imaging, primary screen (AID 483;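 active = visual image review flags a hit and inhibition of aggregation exceeds 20%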;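 also: compound exposure lasted 3 days before fixation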;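 as to nuclei count: percent of the per-plate median nuclei count of sample wells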); details: exon1htt(103Q)mCFP cell line, aggregate imaging, at 2 µM; inhibition of aggregation: stronger effect = higher value; nuclei count: measured here: cell count, toxicity
[3] = endothelial E-selectin expression blockers – imaging, HUVEC, immunofluorescence, MLSMR starter and 10KST1 sets, primary screen (AID 487;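 active = visually confirmed hit in the image check and inhibition above 20%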;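 as to inhibition: signal is fraction of cell area covered by stained E-selectin grains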;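 as to nuclei count: 100% = median nuclei count of all wells on the same plate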); details: HUVEC TNFalpha-induced E-selectin immunofluorescence imaging, at 2 µM; inhibition: stronger effect = higher value; nuclei count: measured here: cell number, toxicity
[4] = target: Voltage-gated potassium channel subunit beta-2 (Rattus norvegicus) (UniProt P62483); assay: inhibitors of rat Kvbeta2 reductase activity – biochemical, NADPH fluorescence, primary screen (AID 622;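 active = fluorescence slope higher than the sample average by over 3 SD, cut at about -0.22 in these data, passing the limit was not always enough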;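 also: slope of raw intensity against log time taken from 70 to 1610 s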); details: recombinant KvBeta, 4-cyanobenzaldehyde reduction, at 10 µM, stronger effect = higher value
Voltage-gated potassium channel subunit beta-2 (Rattus norvegicus), sequence (P62483 whole entry, looked up): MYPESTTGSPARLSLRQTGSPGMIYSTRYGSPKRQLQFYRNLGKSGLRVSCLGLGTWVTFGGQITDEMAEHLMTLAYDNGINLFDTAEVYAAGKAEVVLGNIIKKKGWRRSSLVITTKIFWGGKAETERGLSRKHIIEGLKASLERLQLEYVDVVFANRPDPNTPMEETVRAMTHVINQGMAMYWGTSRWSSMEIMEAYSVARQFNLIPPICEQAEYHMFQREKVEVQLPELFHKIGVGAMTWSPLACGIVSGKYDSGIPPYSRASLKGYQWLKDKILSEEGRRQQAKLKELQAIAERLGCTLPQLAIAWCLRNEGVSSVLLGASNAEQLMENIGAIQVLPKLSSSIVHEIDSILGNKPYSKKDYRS

[5] = target: Voltage-gated potassium channel subunit beta-2 (Rattus norvegicus) (UniProt P62483); assay: enhancers of rat Kvbeta2 NADPH turnover – biochemical, NADPH fluorescence, primary screen (AID 623); details: Recombinant KvBeta, NADPH fluorescence decrease slope, 10 min; at 10 µM; stronger effect = lower value;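 also: fluorescence intensity change per second fitted from 20 to 320 s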
[6] = target: Alpha-2C adrenergic receptor (Homo sapiens) (UniProt P18825); assay: compounds altering alpha2C-coupled GIRK flux – cell-based, HEK293 alpha2C/GIRK1/2, thallium flux, primary screen (AID 624;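 active = fluorescence slope after compound addition differing from the mean of all screened samples at 99.7% confidence, in either direction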;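 also: slope of fluorescence ratio to pre-addition baseline per second over 15 to 24 s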); details: thallium flux BTC fluorescence, at 10 µM, actives lie on both sides
Alpha-2C adrenergic receptor (Homo sapiens), sequence (P18825 whole entry, looked up): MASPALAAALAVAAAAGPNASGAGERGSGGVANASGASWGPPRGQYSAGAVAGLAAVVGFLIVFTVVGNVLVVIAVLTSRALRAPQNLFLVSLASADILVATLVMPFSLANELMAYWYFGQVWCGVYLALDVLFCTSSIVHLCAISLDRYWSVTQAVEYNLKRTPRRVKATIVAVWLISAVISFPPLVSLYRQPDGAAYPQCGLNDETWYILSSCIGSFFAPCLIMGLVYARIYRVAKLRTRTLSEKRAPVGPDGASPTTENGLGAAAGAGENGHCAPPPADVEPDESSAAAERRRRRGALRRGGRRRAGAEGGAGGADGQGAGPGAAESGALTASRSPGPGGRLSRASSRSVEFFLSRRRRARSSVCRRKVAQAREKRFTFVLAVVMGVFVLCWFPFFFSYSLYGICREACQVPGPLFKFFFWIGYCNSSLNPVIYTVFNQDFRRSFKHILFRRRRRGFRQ

[7] = blockers of RIG-like receptor reporter activation – cell-based, Sendai virus stimulus, luciferase, 10K MLSCN set, TLR/RLR signaling modifier project, primary screen (AID 602276;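 active = inhibition at or above 50% at 10 µM; inactive = inhibition below 50%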;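 also: firefly luciferase from ISG56 promoter only with Renilla not read in this screen; 0% = Sendai virus plus DMSO and 100% = medium plus DMSO without virus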); details: HEK293 RL24 IRF3 luciferase reporter, at 10 µM, stronger effect = higher value
[8] = TLR3 IRF3 reporter activation blockers – cell-based, poly I:C stimulus, luciferase, 10K MLSCN set, primary screen (AID 602277;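 active = inhibition of the reporter signal at or above 50%; inactive = inhibition below 50%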); details: HEK293-TLR3 RL24 IRF3 luciferase reporter, at 10 µM, stronger effect = higher value

| Compound | cell count [1] | inhibition [1] | inhibition of aggregation [2] | nuclei count [2] [%] | inhibition [3] | nuclei count [3] [%] | fluorescence slope [4] | NADPH fluorescence slope [5] | slope [6] | inhibition [7] | inhibition [8] |
| --- | --- | --- | --- | --- | --- | --- | --- | --- | --- | --- | --- |
| CC(NC(=O)Cc1cccs1)c1ccc2c(c1)OCO2 (stereo not drawn) | 333 | 5.1% (inactive) | -3.8% (inactive) | 104 | -9.2% (inactive) | 109 | -0.609 (inactive) | -2.4e-05 (inactive) | 0.00364 (inactive) | 14.9% (inactive) | 4.01% (inactive) |
| CCN(CC)c1ccc2cc(NC(=O)CCC(=O)O)c(=O)oc2c1 | 463 | -21.1% (inactive) | -6.8% (inactive) | 95 | -33% (inactive) | 101 | -0.0111 (active) | -5.3e-06 (inactive) | 0.00247 (inactive) | 50.8% (active) | 92.5% (active) |
| Fc1cccc(Nc2cc(-n3cccn3)ncn2)c1 | 553 | -8.3% (inactive) | -0.2% (inactive) | 89.5 | -65.9% (inactive) | 109 | -0.509 (inactive) | -7.2e-05 (inactive) | 0.00508 (inactive) | -32.7% (inactive) | -66.1% (inactive) |
| CCCC(=O)Nc1nnc(Sc2ccc(N(C)C)cc2)s1 | 671 | 4.8% (inactive) | -9.6% (inactive) | 96.4 | -15.5% (inactive) | 97.6 | -0.466 (inactive) | -2.9e-05 (inactive) | 0.00582 (inactive) | -1.24% (inactive) | -10.3% (inactive) |
| Cc1cccc(Nc2ncc3c(n2)CC(c2ccco2)CC3=O)c1 (stereo not drawn) | 386 | -1% (inactive) | -7% (inactive) | 84.1 | -29% (inactive) | 187 | -0.378 (inactive) | -1.7e-05 (inactive) | 0.003 (inactive) | -2.61% (inactive) | -12.4% (inactive) |
| CCOC(=O)/C(C#N)=C(/C)c1ccc(OC)cc1 | 323 | -9.6% (inactive) | -28.9% (inactive) | 120 | -50.1% (inactive) | 120 | -0.515 (inactive) | -4.3e-06 (inactive) | 0.00405 (inactive) | 5.07% (inactive) | -13.7% (inactive) |
| O=C(c1cc2cc(Cl)cc(Cl)c2oc1=O)N1CCOCC1 | 275 | 13.1% (inactive) | -12% (inactive) | 87.4 | -63.2% (inactive) | 110 | -0.48 (inactive) | -6.7e-05 (inactive) | 0.0058 (inactive) | 26.9% (inactive) | 30.3% (inactive) |
| Oc1cc(NCc2cccnc2)ccc1-c1nc2ccccc2o1 | 378 | 6.8% (inactive) | -7.8% (inactive) | 119 | -28.5% (inactive) | 123 | -0.46 (inactive) | 8.7e-06 (inactive) | 0.00562 (inactive) | -31.3% (inactive) | -152% (inactive) |
| O=S(=O)(c1ccc(N2CCN(c3ccc(F)cc3)CC2)cc1)N1CCCC1 | 230 | 14% (inactive) | -8.7% (inactive) | 95.7 | -32.4% (inactive) | 106 | -0.476 (inactive) | -2.4e-05 (inactive) | 0.00651 (inactive) | 10.2% (inactive) | 19.7% (inactive) |
| C/C(=N\O)C(=O)C(CN1CCCCC1)CN1CCCCC1 | 386 | 0.5% (inactive) | -0.1% (inactive) | 89.2 | -144% (inactive) | 98.1 | -0.437 (inactive) | 1.9e-05 (inactive) | 0.00389 (inactive) | -5.16% (inactive) | 25.3% (inactive) |
| COc1ccccc1N1CCN(C(=O)c2cc(C3CC3)on2)CC1 | 626 | -8.7% (inactive) | -1.6% (inactive) | 85.4 | 1.1% (inactive) | 95.8 | -0.607 (inactive) | -3.3e-05 (inactive) | 0.00629 (inactive) | -5.11% (inactive) | 26.8% (inactive) |
| CCCCC(O)(C(NC=O)C(=O)OC)C(F)(F)F (stereo not drawn) | 703 | -10.7% (inactive) | 12.7% (inactive) | 67.6 | -10.7% (inactive) | 113 | -0.489 (inactive) | 9.5e-07 (inactive) | 0.00464 (inactive) | 22% (inactive) | 16% (inactive) |
| O=C(C1CC1)N1CCC(c2nc(-c3ccc(S(=O)(=O)NCC4CCCO4)cc3)no2)CC1 (stereo not drawn) | 334 | -3% (inactive) | -20.7% (inactive) | 143 | -43.6% (inactive) | 91.9 | -0.491 (inactive) | 3.5e-06 (inactive) | 0.00666 (inactive) | -27.5% (inactive) | -49.4% (inactive) |
| COc1cc2c(cc1OC)C(c1cccnc1)CC(=O)N2 (stereo not drawn) | 481 | -7.4% (inactive) | -12.3% (inactive) | 71.7 | -30.8% (inactive) | 117 | -0.513 (inactive) | -2.9e-05 (inactive) | 0.00629 (inactive) | 9.14% (inactive) | 14.4% (inactive) |
| O=c1c(CN2CCN(Cc3ccccc3)CC2)coc2ccc(Cl)cc12 | 463 | -1.6% (inactive) | -1.1% (inactive) | 113 | -69.1% (inactive) | 125 | -0.41 (inactive) | -0.000112 (inactive) | 0.00599 (inactive) | -2.78% (inactive) | 4.22% (inactive) |
| COCCNS(=O)(=O)c1cc(F)ccc1OC | 782 | -6.6% (inactive) | -2.8% (inactive) | 113 | -62.4% (inactive) | 111 | -0.481 (inactive) | -3.4e-05 (inactive) | 0.00632 (inactive) | -4.54% (inactive) | 25.9% (inactive) |
| CN1C(=O)CCC1(O)c1ccccc1 (stereo not drawn) | 565 | -9.2% (inactive) | 18.6% (inactive) | 54.1 | -51.3% (inactive) | 103 | -0.392 (inactive) | 1.8e-06 (inactive) | 0.00341 (inactive) | 11.4% (inactive) | 38.2% (inactive) |
| CC(=O)Nc1ccc(N=Cc2ccc[nH]2)cc1 | 362 | 3.4% (inactive) | -8.9% (inactive) | 108 | 9.1% (inactive) | 99.4 | -0.264 (inactive) | -1.6e-05 (inactive) | 0.00576 (inactive) | 9.12% (inactive) | -21% (inactive) |
| Cc1cc(NC(=O)CSc2nc3ccccc3n2CC(=O)N2CCCCC2)no1 | 722 | -2% (inactive) | -15% (inactive) | 108 | -70.8% (inactive) | 119 | -0.475 (inactive) | -4.9e-05 (inactive) | 0.00628 (inactive) | 14.5% (inactive) | 29.1% (inactive) |
| CCOC(=O)c1ccc(N2Cc3cc(C)c(C)cc3C2)cc1O | 744 | 2.9% (inactive) | 6.2% (inactive) | 92.7 | -36.2% (inactive) | 119 | -0.457 (inactive) | -1.3e-05 (inactive) | 0.00595 (inactive) | -26.7% (inactive) | -52.7% (inactive) |
| CC(C)CNS(=O)(=O)c1ccc(CCC(=O)N2CCOCC2)cc1 | 647 | 1.1% (inactive) | -3% (inactive) | 104 | -45.6% (inactive) | 104 | -0.471 (inactive) | -4.8e-05 (inactive) | 0.00694 (inactive) | 8.44% (inactive) | 21.1% (inactive) |
| COC(=O)Cc1cc(=O)[nH]c(Nc2nc3ccccc3o2)n1 | 354 | -1.4% (inactive) | -11.1% (inactive) | 108 | -125% (inactive) | 112 | -0.268 (inactive) | -3.1e-06 (inactive) | 0.00603 (inactive) | -2.52% (inactive) | -64.7% (inactive) |
| CCOC(=O)Cc1nnc2c(Nc3ccccc3F)nc3nonc3n12 | 631 | -9.1% (inactive) | -25.8% (inactive) | 119 | -38.4% (inactive) | 142 | -0.582 (inactive) | -7e-06 (inactive) | 0.00616 (inactive) | 7.74% (inactive) | -15.3% (inactive) |
| Cc1ccc2[nH]c(=O)c(-c3noc(-c4ccncc4)n3)cc2c1 | 474 | -9.1% (inactive) | -82.1% (inactive) | 65 | -51% (inactive) | 93.8 | -0.31 (inactive) | -6e-05 (inactive) | 0.0054 (inactive) | 8.49% (inactive) | 12.4% (inactive) |
| O=C(Nc1ccccc1)c1cnc2n(c1=O)CCS2 | 734 | -18.7% (inactive) | 11.2% (inactive) | 106 | -25.4% (inactive) | 121 | -0.517 (inactive) | -3.2e-05 (inactive) | 0.0079 (inactive) | -16.4% (inactive) | -44.7% (inactive) |
| COc1ccc(CCNc2oc(COc3ccccc3Cl)nc2C#N)cc1OC | 643 | 0.3% (inactive) | -3% (inactive) | 99.9 | -24.6% (inactive) | 109 | -0.462 (inactive) | -5.7e-05 (inactive) | 0.00453 (inactive) | 1.77% (inactive) | -11% (inactive) |
| CCc1c(C)c2c(C)nn(-c3ccccc3)c2[nH]c1=O | 292 | -0.8% (inactive) | 21.9% (inactive) | 94.5 | -49.1% (inactive) | 123 | -0.409 (inactive) | -0.000123 (inactive) | 0.00678 (inactive) | 6.95% (inactive) | -0.265% (inactive) |
| CCN(CC)CCCNC(=O)c1cn(C)c2ccc(S(=O)(=O)N(C)C)cc2c1=O | 559 | -2.8% (inactive) | -53.9% (inactive) | 73.6 | 69.2% (active) | 98.9 | -0.587 (inactive) | -3.7e-05 (inactive) | 0.00615 (inactive) | 7.25% (inactive) | 33.2% (inactive) |
